Screening results from PubChem.
Compounds with a hit are over-represented: about 7.8% of the library has one in this group of screens.
HCMV inh: inhibitors of human cytomegalovirus; HFF cells, HCMV-luciferase reporter, 72 h; stronger effect = lower value; activity change, negative = inhibition, % at 57.5 µM; 410,000 compounds, 4.5% hits; AID 1259415; in the data active means activity change below about -60%; inconclusive means no clear call, values can overlap the other calls; inactive means above about -39%
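Luciferase read-out from HCMV-luciferase-infected HFFs (MOI 1 PFU/cell) 72 h post infection at 37C; compounds added after 16 h cell attachment; activity normalized between buffer-only basal and Salinomycin (10uM) inhibitor controls.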
HCV inhibitor: blocks hepatitis C virus. Huh7.5.1 HCVcc-Cre infection, luciferase reporter, 44 h. Potency, µM (doses to about 41.8 µM), hits mostly inhibitors. 340,000 compounds, 3.4% hits. AID 651820; active means well fitted inhibition curve with a large enough effect; inconclusive means small, poorly fitted or top-dose-only effect, or another doubt; inactive means no such curve, though single readings can be large or run the other way
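After 44 h co-culture of compound, cells and HCVcc-Cre (~0.5 moi), substrate is added for 15 min at room temperature and luciferase measured over 15 sec. Cells were seeded at 1,000/well and pre-cultured 4 h.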
Vaccinia mCherry: vaccinia inhibition (mCherry reporter); Potency, µM (series often up to 36.5 µM), hits mostly inhibitors; 310,000 compounds, 0.63% hits; Vaccinia virus mCherry reporter infection, fluorescence; calls by dose curve; tested in A549 cells; further: nearly all actives have a fitted effect of over 35% in size
VACV Venus inh: inhibitors of vaccinia virus (Venus reporter); Potency, µM (series often up to 36.5 µM), actives largely listed as inhibitors; 330,000 compounds, 0.46% hits; Vaccinia virus Venus reporter expression, fluorescence; calls by dose curve; tested in A549 cells; further: nearly all actives have a fitted effect of over 30% in size
LASV entry inh: blocks Lassa virus binding to or entry into cells; Lassa virus pseudotype entry inhibition, cell reporter; AID 540256; Potency, µM (doses to about 37.9 µM), most hits filed as inhibitors; 300,000 compounds, 1.2% hits; calls by dose curve; tested in HEK293 cells; further: nearly all actives have a fitted effect of over 50% in size
Marburg entry inh: blocks Marburg virus binding to or entry into cells. Marburg virus pseudotyped entry inhibition, cell reporter. Potency, µM (highest dose often 37.8 µM), most hits filed as inhibitors. 300,000 compounds, 1.8% hits. AID 540276; calls by dose curve; tested in HEK293 cells
Numbers stand for hits; - = inactive; ? = inconclusive; . = no result shown; [ ] = another dose, or the depositor's remark.

SMILES	HCMV inh	HCV inhibitor	Vaccinia mCherry	VACV Venus inh	LASV entry inh	Marburg entry inh
CCOC(=O)Cc1nnc(NC(=O)CSc2ccc(C)cc2)s1	-	-	.	.	?	-
COc1ccc(Cl)cc1C(=O)Nc1ccc2oc(-c3ccc(C(C)(C)C)cc3)nc2c1	-	.	-	-	-	.
CCOc1ccc(Br)cc1/C=N/O	-	8.9µM	-	-	-	-
Cc1cc(C)nc(N(C#N)CCOc2ccccc2)n1	-	?	-	-	-	?
CCOc1ccc(NC(=O)c2nnn(CC(=O)Nc3ccccc3OCC)c2N)cc1	-	11µM	-	-	-	-
C[N+](C)(C)c1ccc(/C=C/c2ccnc3ccccc23)cc1	.	.	-	-	.	.
NC(=O)C(c1ccc(Br)cc1)c1ccc(C(=O)c2ccccc2)cc1 (stereo not given)	-	10µM	?	-	?	?
CCOC(=O)[C@]12Cc3cc(Cl)ccc3[C@H]1N(C(C)C)C(=O)c1ccccc12	-99	.	?	?	.	.
Clc1cccc[n+]1CCc1ccccc1	.	.	-	-	.	.
COc1ccnc(Oc2ccc(F)cc2)c1C(=O)N/C=N/OCc1ccc(F)cc1Cl	-	-	-	-	-	?
Oc1c(C(Nc2cccnc2)c2ccc(C(F)(F)F)cc2)ccc2cccnc12 (stereo not given)	.	.	8.9µM	?	.	.
COc1ccc(NC(=O)C(=O)NCCc2csc3nc(-c4ccccc4C)nn23)cc1	-	.	-	-	?	.
Cc1ccccc1C=O	-	-	-	-	.	.
Cc1cc(C(=O)Nc2cccnc2)no1	-	-	-	-	-	-
c1ccc(-n2nnnc2CN2CCOCC2)cc1	-68	-	.	.	.	.
CCOC(=O)c1cnc2ccc(OCC)cc2c1NCc1ccccc1OC	-70	7.1µM	-	-	8.9µM	?
COc1ccc(NC(=O)c2cc(-c3ccc(OC)c(OC)c3)nc3ccccc23)c(OC)c1	-75.1	?	-	-	?	?
Cc1cccc(Oc2nc3ccccn3c(=O)c2/C=C(\C#N)C(=O)NC2CCS(=O)(=O)C2)c1 (stereo not given)	-	-	-	-	-	-
CCOc1ccc(-c2cc(C(=O)NCCCn3ccnc3)c3cc(Br)ccc3n2)cc1	-76.6	10µM	?	?	?	?
Cc1sc2ncnc(N3CCC(C(=O)Nc4cc(C(F)(F)F)ccc4OCC(F)(F)F)CC3)c2c1C	-	7.9µM	.	.	.	.
COc1ccc(Cl)cc1Nc1nc(-c2cccnc2)cs1	-	13µM	?	-	-	?
COc1cc(C2CC(=O)c3cnc(N4CCN(CCO)CC4)nc3C2)cc(OC)c1OC (stereo not given)	-	.	-	-	-	-
O=C(c1ccc(Cl)cc1)C(CN1CCCC1)c1ccccc1 (stereo not given)	-101	?	.	.	.	.
COc1ccc(C2(CNC(=O)C(=O)Nc3ccc(C)c(Cl)c3)CCCC2)cc1OC	-	.	-	-	-	-
CCCCN1C(=O)/C(=C2/Sc3ccccc3N2C)S/C1=N\c1ncn[nH]1	-78	-	.	.	.	.
SMILES	HCMV inh	HCV inhibitor	Vaccinia mCherry	VACV Venus inh	LASV entry inh	Marburg entry inh
CCOC(=O)c1c(CSc2ccccc2)n(C)c2cc(Br)c(OC)c(O)c12	-	?	.	.	.	.
COc1cccc(C(=O)NCC(=O)OCc2cc(=O)n3nc(C)sc3n2)c1	-	.	-	-	?	.
O=C(Cn1nc2c(cc1=O)CCCC2)Nc1ccccc1C(F)(F)F	-	.	-	-	-	.
Cn1c(/C=N/O)nc2ccccc21	-	-	-	-	.	.
CCCCCCn1c(SCC(=O)OC)nc2c1c(=O)[nH]c(=O)n2C	-	5µM	-	-	.	.
Cc1ccc(-c2nnn3c2nc(N2CCC(C)CC2)c2ccccc23)cc1	-	.	-	-	-	-
COc1cc2c(NC3CCN(C)CC3)nc(N3CCCN(C)CC3)nc2cc1OCCCCN(C)C	.	.	?	10µM	.	.
COc1ccc(C2CC(=O)c3c(C)nc(N4CCN(Cc5ccccc5)CC4)nc3C2)cc1OC (stereo not given)	-98	3.5µM	.	.	8.2µM	18µM
N#CC1(NC(=O)Cn2ncc(Cl)c(Cl)c2=O)CCCCC1	-	4.5µM	?	?	?	?
COc1ccc(NS(=O)(=O)c2cccc(NC(=O)c3ccc(Cl)nc3)c2)cc1	-89.2	2.82µM	-	?	5.01µM	?
Cc1cccc(Cn2c(=O)n(CCc3ccccc3)c(=O)c3sc4ccccc4c32)c1	-95	.	-	-	-	-
COc1ccc2c(C)cc(Sc3nnnn3-c3ccccc3)nc2c1	-101	-	?	-	0.79µM	-
O=C1CC(c2ccccc2)Cc2[nH]c(=O)c(-c3nc(-c4cccc(Cl)c4)cs3)cc21 (stereo not given)	-	.	-	-	-	-
Nc1ccc(-n2nnnc2CN2CCOCC2)cc1	-	-	-	-	-	?
